Laboratory results as given in PubChem BioAssay (NCATS).
Values joined by “and” are separate entries in the source; they are usually repeats but may differ in a detail not shown here. Equal values may be shown once. Results filed as inconclusive are left out. A call without a number means that no potency is given here. Some compounds were tested as several samples or in several runs, with calls that do not always agree. Active and inactive are the calls of the source. Unless noted, calls follow the shape of the dose curve; as a rule, active = well fitted curve in the direction sought with a large enough effect; inconclusive = small, poorly fitted or top-dose-only effect, or another doubt; inactive = no such curve, though single readings can be large; an effect the other way counts as inactive or inconclusive.

Columns and labels:
[1] = qHTS assay to identify small molecule inhibitors of chordoma cells - UCH-2 (AID 1259356); also: series mostly up to about 46 µM
[2] = P-glycoprotein substrates identified in KB-3-1 adenocarcinoma cell line, qHTS therapeutic library screen (AID 1346986); also: nearly all actives have a fitted effect of over 60% in size;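 also: potency is read from the fitted curve at half-maximal effect; potency is for cytotoxicity meaning loss of cell viability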
Outline: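 Viability read by CellTiter-Glo after 72 h compound exposure in dose-response of KB-3-1 and KB-8-5-11 (P-gp-high) cells. Hits needed AC50 < 10 uM, >50% maximum response and curve class -1.1 to -2.4. Cherry-picks retested ± tariquidar, including pcDNA/MDR-19 HEK-293 pair.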

[3] = P-glycoprotein substrates identified in KB-8-5-11 adenocarcinoma cell line, qHTS therapeutic library screen (AID 1346987); also: nearly all actives have a fitted effect of over 65% in size; also: potency is read from the fitted curve at half-maximal effect
Outline: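 Compounds are pinned in dose-response onto KB-8-5-11 cells (500 cells/well, colchicine-free medium) and left 72 h at 37 degree C. CellTiter-Glo luminescence then yields AC50 values.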

[4] = qHTS assay to identify small molecule inhibitors of chordoma cells - UCH-1 (AID 1259355); also: nearly all actives have a fitted effect of over 55% in size
Outline: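 800 cells/well, overnight attach; compounds pinned at 15 concs, then auranofin/camptothecin/doxorubicin/rubitecan/topotecan combo added; 48hr 37 C, 5% CO2; CellTiter-Glo, 30min RT, luminescence.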

[5] = Natriuretic polypeptide receptor (hNpr1) antagonism - Pilot counterscreen GloSensor control cell line (AID 1347045; calls by dose curve; also: series mostly up to about 38 µM)
Outline: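 Control counterscreen: luciferase cGMP-biosensor HEK293 cells (no Npr1) received compound for 30 min at room temperature after GloSensor substrate loading. Luminescence was measured before and 20 min after soluble guanylyl cyclase activation by 50 uM nitroprusside.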

[6] = target: Atrial natriuretic peptide receptor 1 (Homo sapiens) (UniProt P16066); experiment: Natriuretic polypeptide receptor (hNpr1) antagonism - Pilot screen (AID 1347049; calls by dose curve;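 also: HEK293 cells with hNpr1 and GloSensor cGMP luciferase stimulated by 0.1 nM hNppA; agonist-evoked cGMP luminescence read 20 min after hNppA addition; series mostly up to about 58 µM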)
Chain of Atrial natriuretic peptide receptor 1 (Homo sapiens) (P16066 whole entry, looked up): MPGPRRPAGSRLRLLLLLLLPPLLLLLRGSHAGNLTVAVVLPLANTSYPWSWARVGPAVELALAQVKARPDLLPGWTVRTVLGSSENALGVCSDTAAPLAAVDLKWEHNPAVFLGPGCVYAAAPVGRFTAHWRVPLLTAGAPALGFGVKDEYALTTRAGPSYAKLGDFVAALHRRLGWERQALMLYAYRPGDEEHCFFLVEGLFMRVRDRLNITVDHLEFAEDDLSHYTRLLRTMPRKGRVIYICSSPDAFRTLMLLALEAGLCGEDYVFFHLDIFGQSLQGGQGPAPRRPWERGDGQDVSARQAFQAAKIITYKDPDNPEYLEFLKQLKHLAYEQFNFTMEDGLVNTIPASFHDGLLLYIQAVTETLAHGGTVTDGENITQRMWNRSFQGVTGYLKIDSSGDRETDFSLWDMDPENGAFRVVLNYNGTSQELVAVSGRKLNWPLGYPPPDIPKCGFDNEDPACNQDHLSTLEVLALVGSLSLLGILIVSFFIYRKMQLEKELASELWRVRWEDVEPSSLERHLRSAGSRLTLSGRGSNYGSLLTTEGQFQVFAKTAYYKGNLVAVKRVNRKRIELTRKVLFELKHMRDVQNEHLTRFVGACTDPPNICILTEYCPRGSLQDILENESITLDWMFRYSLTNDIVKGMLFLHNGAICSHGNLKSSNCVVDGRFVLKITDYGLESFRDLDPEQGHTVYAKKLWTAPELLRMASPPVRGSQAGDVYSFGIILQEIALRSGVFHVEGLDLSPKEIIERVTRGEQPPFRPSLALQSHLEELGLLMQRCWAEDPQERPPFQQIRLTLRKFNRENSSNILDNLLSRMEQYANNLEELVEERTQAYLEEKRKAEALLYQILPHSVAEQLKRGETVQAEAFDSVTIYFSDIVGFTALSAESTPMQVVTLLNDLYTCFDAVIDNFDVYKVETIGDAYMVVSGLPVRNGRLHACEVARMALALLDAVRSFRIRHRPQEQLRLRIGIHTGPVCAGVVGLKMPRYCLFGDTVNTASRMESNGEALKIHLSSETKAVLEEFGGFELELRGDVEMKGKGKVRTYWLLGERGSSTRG
Outline: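 Receptor antagonism read as cGMP-dependent luminescence in hNpr1/pGS-40F HEK293 cells: pre-read after 30 min compound exposure, post-read 20 min after hNppA agonist at 0.1 nM final, all at room temperature, protected from light; A-71915 titration as control.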

[7] = target: Atrial natriuretic peptide receptor 2 (Homo sapiens) (UniProt P20594); experiment: Natriuretic polypeptide receptor (hNpr2) antagonism - Pilot subtype selectivity assay (AID 1347050; calls by dose curve)
Chain of Atrial natriuretic peptide receptor 2 (Homo sapiens) (P20594 whole entry, looked up): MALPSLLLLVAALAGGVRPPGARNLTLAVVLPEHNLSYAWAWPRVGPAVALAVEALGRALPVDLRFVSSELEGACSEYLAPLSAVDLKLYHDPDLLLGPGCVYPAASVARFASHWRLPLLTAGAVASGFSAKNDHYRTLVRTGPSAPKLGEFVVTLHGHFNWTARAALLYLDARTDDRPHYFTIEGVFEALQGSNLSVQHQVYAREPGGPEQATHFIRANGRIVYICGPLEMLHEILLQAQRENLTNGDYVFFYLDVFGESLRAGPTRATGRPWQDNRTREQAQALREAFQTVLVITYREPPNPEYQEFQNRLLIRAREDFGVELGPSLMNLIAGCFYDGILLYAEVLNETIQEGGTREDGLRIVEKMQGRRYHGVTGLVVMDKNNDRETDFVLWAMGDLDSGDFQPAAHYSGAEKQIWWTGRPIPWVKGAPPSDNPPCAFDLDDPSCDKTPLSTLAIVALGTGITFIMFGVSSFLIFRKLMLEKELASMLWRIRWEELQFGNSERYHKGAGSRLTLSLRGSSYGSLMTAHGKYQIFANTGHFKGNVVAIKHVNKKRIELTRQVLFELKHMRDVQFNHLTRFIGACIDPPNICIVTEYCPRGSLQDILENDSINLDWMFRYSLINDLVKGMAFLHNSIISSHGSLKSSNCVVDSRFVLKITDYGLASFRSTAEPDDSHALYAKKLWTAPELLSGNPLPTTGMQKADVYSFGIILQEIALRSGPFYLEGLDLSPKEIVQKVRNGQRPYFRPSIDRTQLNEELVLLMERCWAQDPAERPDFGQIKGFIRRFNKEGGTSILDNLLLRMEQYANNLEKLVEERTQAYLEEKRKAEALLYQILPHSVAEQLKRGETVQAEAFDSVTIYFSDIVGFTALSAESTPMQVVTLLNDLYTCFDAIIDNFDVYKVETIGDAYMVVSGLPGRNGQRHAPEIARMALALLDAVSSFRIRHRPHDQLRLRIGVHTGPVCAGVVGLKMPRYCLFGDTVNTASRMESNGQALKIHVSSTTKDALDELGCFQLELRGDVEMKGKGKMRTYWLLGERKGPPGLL
Outline: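 Antagonist mode: compounds (LOPAC1280, seven 1:5 dilutions) added 30 min before 1 nM hNppC stimulation of hNpr2-HEK293 cGMP-sensor cells; luminescence read before and 20 min after agonist at ambient temperature.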

[8] = Identifying Small Molecule Inhibitors of Pancreatic Cancer Stem Cells (SN12C, Spheroid) (AID 1259360); conditions: Potency: SN12C spheroid viability; also: potency is read from the fitted curve at half-maximal effect
Outline: (§1)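 Viability is scored by CellTiter-Glo luminescence 48 h after dosing, expressed as percent activity against vehicle and no-cell references. Spheroid formats rely on cells cultured 14 days in stem cell media beforehand.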

[9] = Identifying Small Molecule Inhibitors of Pancreatic Cancer Stem Cells (A2780, Spheroid) (AID 1259357); conditions: Potency: A2780 spheroid viability;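 also: compound exposure lasted 48 h before the ATP luminescence read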; also: potency is read from the fitted curve at half-maximal effect
Outline: as §1

[10] = Identifying Small Molecule Inhibitors of Pancreatic Cancer Stem Cells (Panc1, Spheroid) (AID 1259359); conditions: Panc1 spheroid cancer stem cell viability;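 also: potency is read from the fitted curve at half-maximal effect; compound exposure lasted 48 h before reading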
Outline: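 Monolayer and spheroid cultures are compared. Spheroids form over 14 days in stem cell medium on hydrogel-coated low-attachment plates, then are exposed to compound for 48 h before CellTiter-Glo luminescence.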

SMILES: CCOC(=O)O[C@]1(C(=O)OCCl)CC[C@@H]2[C@H]3CCC4=CC(=O)C=C[C@]4(C)[C@@H]3[C@@H](O)C[C@@]21C
- outcome [1]: inactive
- Potency [2]: inactive
- Potency [3]: inactive

SMILES: Cc1cnc(C(=O)O)c[n+]1[O-]
- Potency [4]: inactive
- outcome [1]: inactive
- Potency [2]: inactive
- Potency [3]: inactive

SMILES: CCN(CC)CCOC(=O)c1ccc(N)cc1
- Potency [4]: inactive
- outcome [1]: inactive
- Potency [3]: inactive
- Potency [5]: inactive
- outcome [6]: inactive
- outcome [7]: inactive

SMILES: CO[C@@H](C(=O)N1Cc2[nH]nc(NC(=O)c3ccc(N4CCN(C)CC4)cc3)c2C1)c1ccccc1
- Potency [8]: inactive
- Potency [2]: 1.3 µM (active)

SMILES: CCOc1ccc(Nc2nc(-c3c(C)nc4ccccn34)cs2)cc1
- Potency [9]: 0.296 µM (active)
- Potency [3]: 1 nM (active) and 36.6 nM (active)

SMILES: Clc1ccc(-c2nc3sccn3c2C=NOCc2ccc(Cl)c(Cl)c2)cc1
- Potency [8]: inactive
- Potency [3]: inactive

SMILES: O=C(O)c1ccc(-c2cc3cccnc3c(-c3ccc4nonc4c3)n2)cc1
- Potency [8]: inactive

SMILES: CC(C)(C(=O)NCC(F)(F)C(F)(F)F)C(=O)N[C@@H]1C(=O)Nc2ccccc2-c2ccccc21
- Potency [10]: 0.0015 µM (active)
- Potency [8]: inactive
- Potency [2]: inactive
- Potency [3]: inactive

SMILES: Nc1ncnc2c1ncn2[C@@H]1O[C@H](CO)C[C@@H]1O
- Potency [2]: inactive

SMILES: COc1cc(N2CCC(N3CCN(C)CC3)CC2)ccc1Nc1ncc(Cl)c(Nc2ccccc2S(=O)(=O)C(C)C)n1
- Potency [10]: 0.418 µM (active)
- Potency [8]: 20.9 µM (active)
- Potency [3]: 0.651 µM (active)

SMILES: CS(=O)c1ccc(-c2nc(-c3ccc(F)cc3)c(-c3ccncc3)[nH]2)cc1 (stereo not given)
- Potency [8]: inactive
- Potency [2]: inactive
- Potency [3]: inactive

SMILES: CO[C@H]1C[C@@H]2CC[C@@H](C)[C@@](O)(O2)C(=O)C(=O)N2CCCC[C@@H]2C(=O)O[C@H]([C@H](C)C[C@@H]2CC[C@H](OCCO)[C@H](OC)C2)CC(=O)[C@H](C)C=C(C)[C@@H](O)[C@@H](OC)C(=O)[C@H](C)C[C@H](C)C=CC=CC=C1C
- Potency [10]: 26.4 µM (active)
- Potency [3]: 3.32 µM (active)

SMILES: CN1CCN(CCOc2cc(OC3CCOCC3)c3c(Nc4c(Cl)ccc5c4OCO5)ncnc3c2)CC1
- Potency [9]: inactive
- Potency [8]: 18.7 µM (active)
- Potency [3]: inactive

SMILES: COc1cc(Nc2ncc(F)c(Nc3ccc4c(n3)NC(=O)C(C)(C)O4)n2)cc(OC)c1OC
- Potency [9]: inactive
- Potency [3]: 2.59 µM (active) and 18.4 µM (active) and inactive

SMILES: CC(C)(C)COc1ccc(-n2cc(C(=O)O)cn2)cc1C#N
- Potency [9]: inactive
- Potency [8]: inactive
- Potency [3]: inactive

SMILES: CC1(C)O[C@H]2C[C@@H]3[C@H]4CCC5=CC(=O)C=C[C@]5(C)[C@@]4(F)[C@@H](O)C[C@]3(C)[C@]2(C(=O)CO)O1
- outcome [1]: inactive
- Potency [3]: inactive

SMILES: c1ccc2c(-c3cnn4cc(-c5ccc(N6CCNCC6)cc5)cnc34)ccnc2c1
- Potency [10]: 26.4 µM (active)

SMILES: CO[C@H]1C=CC=C(C)C(=O)NC2=CC(=O)C(NCCN(C)C)=C(C[C@@H](C)C[C@H](OC)[C@@H](O)[C@@H](C)C=C(C)[C@@H]1OC(N)=O)C2=O
- Potency [8]: 0.0059 µM (active)
- Potency [3]: 7.43 µM (active)

SMILES: O=C(O)CCC1CCC(c2cc(F)ccc2F)(S(=O)(=O)c2ccc(Cl)cc2)CC1 (stereo not given)
- Potency [10]: 3.32 µM (active)
- Potency [2]: inactive
- Potency [3]: inactive

SMILES: CC(C)(C)c1ccc(C(O)CCCN2CCC(C(O)(c3ccccc3)c3ccccc3)CC2)cc1 (stereo not given)
- outcome [1]: inactive
- Potency [3]: 13 µM (active) and 18.4 µM (active)
- outcome [7]: inactive

SMILES: CC/C(=C(\c1ccccc1)c1ccc(OCCN(C)C)cc1)c1ccccc1
- outcome [1]: inactive
- outcome [6]: inactive
- outcome [7]: inactive
